# Experimental data reported in ChEMBL document CHEMBL4513216, “Probing the Open Global Health Chemical Diversity Library for Multistage-Active Starting Points for Next-Generation Antimalarials” (ACS Infect Dis, 2020).
# Out of some 69,000 compounds screened, about 8,600 (12%) showed an effect of 50% or more. This excerpt belongs to a sample that is enriched for strong results.
# Tested on: Plasmodium berghei
# Test: Screen against P. berghei liver stage (PbLuc), transformed with Luciferase, at 10uM
# Format: functional, HepG2
# Details: tested at 10 uM
row,Structure (SMILES),INHIBITION [%]
1,O=C1COc2cc(C(=O)NS(=O)(=O)c3ccc(F)c(F)c3)ccc2N1,41.5
2,Cc1nc2cc(C3CCOCC3)nn2c(NCC2COCCO2)c1C (centres undefined),32.75
3,CS(=O)(=O)CCNC(=O)c1cc2ccccc2nc1N1CCCC1,-1.37
4,Cn1cc(C2=CCN(CCC(=O)NCc3ccc(Cl)cc3)CC2)cn1,33.7
5,CC(C)N1CCC(CC(=O)NC(C(=O)O)c2ccc(F)cc2)CC1 (centres undefined),33.9
6,CCCC(O)CN1CC(C)(C)CN(C(=O)CCc2ccccc2)CC1=O (centres undefined),20
7,c1cc(CN2CCO[C@H]3[C@H](OCCN4CCCC4)CC[C@@H]32)ccn1,38.2
8,CC1CCN(C(=O)Cn2nc(Br)nc2Br)CC1,-12.7
9,COCCNC(=O)Nc1cccc2c1CCN(S(C)(=O)=O)C2,65.4
10,O=C(NCCc1cc(F)ccc1F)NCC(O)C1CC1 (centres undefined),14.9
11,CC(C)N1[C@H](CN2CCCC2)C[C@@H]2CN(Cc3ccoc3)CC[C@@H]21,-75.9
12,CC(C)N1CCO[C@H]2CN(C(=O)Cc3ccsc3)C[C@H]21,7.24
13,COc1ccc(CNC2CCCN(Cc3noc(C)n3)C2)cc1F (centres undefined),40.3
14,COc1ccc(C)cc1-n1cnnc1C1CCOCC1,13.5
15,CCN(C)C[C@@H]1CN(S(=O)(=O)c2ccc(OC)cc2)C[C@@H]1CO,39.4
16,O=C(c1scc2c1OCCO2)N1CCOC(CCc2ccccc2)C1 (centres undefined),75
17,O=C(Nc1cc(C(F)(F)F)c[nH]c1=O)C1CCCNC1 (centres undefined),42.6
18,C=c1ncsc1=C1NN=C(C2CCCN2C(=O)Cn2cccn2)O1 (centres undefined),19.24
19,Cn1cc(C[C@H]2[C@H](O)CCN2C(=O)c2ccsc2)cn1,60.2
20,CCCC(NC(=O)c1cc(C)ccc1C)c1nnn[nH]1 (centres undefined),16.6
21,O=c1[nH]c2cc(S(=O)(=O)N3CCC(c4ccsc4)CC3)ccc2o1,16.9
22,CC(C)c1nc(C2CCCN2C(=O)c2nccnc2N)no1 (centres undefined),61.1
23,CN(CCOCC1CC1)C(=O)Nc1ccc([S+](C)[O-])c(F)c1 (centres undefined),41.3
24,CC(c1ccncc1)N(C)C(=O)NCCOc1ccc(C#N)cc1 (centres undefined),34.7
25,CN(C)CCNC(=O)c1nc2c(o1)CN(C(=O)c1cccnc1)C2,-75.3
26,Cc1csc(C(Cc2ccsc2)NC(=O)Cn2cccnc2=O)n1 (centres undefined),34
27,CCN1CCN(C)C(=O)C12CCN(Cc1cccc(C)c1)CC2,39.5

row,Structure (SMILES),INHIBITION [%]
1,O=c1[nH][nH]c2cn(-c3ccc(F)cc3)c(=O)n12,26.6
2,COCCN(Cc1cccnc1)S(=O)(=O)c1ccc(F)cc1C,26
3,Cc1cc(C)n(CC2CCCCN2C(=O)c2ccc(C(N)=O)cc2)n1 (centres undefined),-10.6
4,Cc1cc(CN2CCN(C(=O)c3ccc(=O)n(C)c3)CC2)no1,7.19
5,c1coc(-c2nc(CNC3CCCNC3)no2)c1 (centres undefined),-25.6
6,Cc1ccccc1C(=O)NC[C@@H]1CCN(C(=O)C2(O)CCCC2)C[C@H]1O,69.3
7,COc1cc(C)nc(N2CCN(C(=O)COCC3CC3)CC2)n1,23.295
8,CN(Cc1cccc(C#N)c1)Cc1nc2c(cnn2C)c(=O)[nH]1,44.3
9,CC(C)COCCC(=O)NS(=O)(=O)c1ccc(Cl)s1,62.4
10,N#CC1(C(=O)N2CCCN(c3nccs3)CC2)CCCCC1,11.45
11,COc1ccc(CC(=O)Nc2ccc3ncn(C(C)C)c(=O)c3c2)cc1,21.2
12,CCOc1cc(CNC(C)c2sccc2C)ccn1 (centres undefined),66.9
13,CS(=O)(=O)N1CCc2ccc(=O)n(CCN3CCCC3)c2CC1,46.4
14,O=C(CC1CC1)NC[C@]12COC[C@H]1CN(c1ncc(F)cn1)C2,1.48
15,Cc1occc1C(=O)N1CCCN(Cc2nccn2C)CC1,23.7
16,CN1CC(c2n[nH]c(=O)n2-c2cccc(Cl)c2)CC1=O (centres undefined),58.9
17,c1cc(C2CCN(c3cnccn3)CC2)ccn1,18.4
18,Cn1cccc1C(=O)N1CC[C@H]2[C@H]1CCN2CC1CCOCC1,27.5
19,Cc1nccc(CN2CC[C@@]3(CCCN3Cc3ccccc3)[C@@H](O)C2)n1,39.7
20,CCc1nc(N2CCCC(CCCOC)C2)c2cnn(C)c2n1 (centres undefined),49.4
21,O=C1CCSCC(C(=O)NCc2nc(-c3ccccc3)no2)N1 (centres undefined),14.3
22,COc1cc(N(C)Cc2cccc(-n3cccn3)c2)nc(N)n1,80
23,CC(NCc1c(C(C)C)nn(C)c1N1CCOCC1)C(=O)N(C)C (centres undefined),19.45
24,O=C(c1cccc(F)c1)N1CCc2ncc(Cn3cccn3)n2CC1,3.58
25,Cc1ccc2c(n1)N(CC1CC1)CCN(Cc1cnn(C)c1)C2,55.4
26,CCCS(=O)(=O)c1ccc(N2CCC(Cc3ccccc3)CC2)nn1,23.7
27,CC(C)n1cnnc1CN(C)C(=O)c1cnn2ccccc12,38.2
